Screens (PubChem BioAssay)
Most compounds without a hit are left out; they make up all but 3.8% or so of the library.
A549 tox: kills or reduces viability of A549 cells in Nrf2 counter-screen. Potency, µM (highest dose often 46 µM), inactives show at the highest dose activity change, negative = cytotoxicity, hits mostly inhibitors. AID 504648. hit rate 0.16% among 390,000. A549 ARE-Fluc cells, CellTiter-Fluor viability, 18-24 h; note: % is set by controls: 0 for no effect and ±100 for the full control effect
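A549 ARE-Fluc cells in 5% FBS OPTI-MEM, 5000 cells/well, rested 2 h then exposed to compounds in concentration-response for 18-24 h at 37 °C. Viability by CellTiter-Fluor fluorescence (Ex 405/Em 525) after 30 min; luciferase luminescence (BugLite, 15 min, RT) read afterwards.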
mIDH1 inhibitor: blocks human mutant IDH1 R132H enzyme; Potency, µM (top dose mostly 76.6 µM), for the others: top-dose activity change, negative = inhibition, actives largely listed as inhibitors; AID 602179; IDH1-R132H enzyme, NADPH consumption, diaphorase/resazurin fluorescence; hit rate 0.093% among 390,000; note: % is set by controls: 0 for no effect and ±100 for the full control effect; nearly all actives have a fitted effect of over 65% in size
Target sequence (O75874 whole entry R132H, stated change not applied): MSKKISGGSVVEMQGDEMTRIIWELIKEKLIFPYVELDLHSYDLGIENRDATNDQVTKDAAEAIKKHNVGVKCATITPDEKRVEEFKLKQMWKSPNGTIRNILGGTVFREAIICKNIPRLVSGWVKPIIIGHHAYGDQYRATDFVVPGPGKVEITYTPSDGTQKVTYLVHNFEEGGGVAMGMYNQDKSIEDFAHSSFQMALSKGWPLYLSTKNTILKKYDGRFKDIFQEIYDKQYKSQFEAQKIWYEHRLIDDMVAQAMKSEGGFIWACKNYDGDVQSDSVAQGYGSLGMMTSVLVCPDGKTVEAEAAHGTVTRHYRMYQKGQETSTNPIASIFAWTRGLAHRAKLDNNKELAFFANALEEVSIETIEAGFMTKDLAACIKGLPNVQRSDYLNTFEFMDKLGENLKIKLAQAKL
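IDH1-R132H (0.5 ug/mL dispensed) in pH 7.5 Tris buffer was preincubated 30 min with compound, then given a substrate mix of 0.016 mM NADPH and 2 mM alpha-KG for 80 min at room temperature; remaining NADPH was read by diaphorase/resazurin fluorescence.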
Nrf2 block: Nrf2 pathway inhibition; A549 ARE-Fluc reporter, luciferase luminescence, 18-24 h; Potency, µM (titrated, usually from 46 µM), for the others: at the highest dose activity change, negative = inhibition, usual class: inhibitors; hit rate 2.1% among 360,000; AID 504444; note: % is set by controls: 0 for no effect and ±100 for the full control effect; nearly all actives have a fitted effect of over 60% in size
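Cells were seeded and rested 2 h, then exposed to compounds for 18-24 h. CellTiter-Fluor was read first as a viability measure. BugLite was added 15 min before the final luminescent read of ARE-luciferase activity in A549 cells.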
Nrf2 ARE act: activates Nrf2 signaling; AREc32 ARE-luciferase reporter (MCF7-derived line), luminescence, 24 h; Potency, µM (highest dose often 46.1 µM), for the others: top-dose activation, actives largely listed as activators; hit rate 0.31% among 410,000; note: % of control where 0% means no effect; nearly all actives have a fitted effect of over 65% in size
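Luciferase luminescence (Steady-Glo, 30 min at room temperature) served as the read-out of ARE activation in AREc32 cells treated with compounds for 24 hr at 37 deg C.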
ELG1 DNA repair: ELG1-dependent DNA repair inhibition; HEK293T ELG1-luciferase reporter, luminescence, 16 h; DNA damage induced by 5-fluorouridine; Potency, µM (series often up to 46.1 µM), without a hit: at the highest dose activity change, negative = inhibition, most hits filed as inhibitors; hit rate 2.3% among 330,000; note: % is set by controls: 0 for no effect and ±100 for the full control effect; nearly all actives have a fitted effect of over 55% in size
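Cells (2,000 per well) received 5-fluorouridine plus test compound or DMSO and were incubated 16 hr at 37 °C, 5% CO2. Luciferase activity was read by luminescence 30 min after ONE-Glo addition; signal suppression marked inhibition of damage-induced ELG1 function.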
Starred values were filed as active, the others as inactive; u = inconclusive; x = not tested or not shown; [ ] = another dose, or the depositor's remark. Calls come from the whole dose curve; as a rule, active = well fitted curve in the direction sought with a large enough effect; inconclusive = small, poorly fitted or top-dose-only effect, or another doubt; inactive = no such curve, though single readings can be large; an effect the other way counts as inactive or inconclusive. Potency is the fitted concentration of half-maximal effect.

SMILES	A549 tox	mIDH1 inhibitor	Nrf2 block	Nrf2 ARE act	ELG1 DNA repair
COc1ccc(CNc2ncnc3cc(Cl)ccc23)cc1OC	-4%	-2%	16µM*	11%	u
COc1ccccc1NC(=O)c1ccc2ccccc2c1	15%	x	u	x	x
CCOC(=O)Cc1ccc(NC(=O)N(Cc2ccc(OC)cc2)C2CCN(C(C)=O)CC2)cc1	-5%	-9%	33%	-1%	x
Cc1ccc(Cl)cc1N1CCN(C(=O)C2CCN(S(=O)(=O)Cc3ccccc3)CC2)CC1	-3%	-10%	u	0%	x
NCCC(=O)Nc1cccc(-c2nn3c(=O)cc(N4CCNCC4)nc3s2)c1	3%	x	-6%	x	x
COC(=O)c1ccc(C2c3c(-c4ccccc4O)n[nH]c3C(=O)N2Cc2ccncc2)cc1 (stereo not drawn)	-1%	-14%	12%	4%	x
C=CC[C@H](CC(=O)NCCO)C(=O)NCCOC(=O)[C@@H](CC=C)Cc1ccc(F)cc1	1%	-4%	1%	-1%	15%
Cc1ccc(NC(=O)CSc2nccn2C2CCCC2)cc1	-2%	-2%	x	1%	x
COc1ccccc1OCC(=O)Nc1cc(S(=O)(=O)N2CCOCC2)ccc1N1CCCCC1	-17%	-1%	u	0%	26µM*
CCOC(=O)c1ccc(N2C(=O)c3n[nH]c(C)c3C2c2ccc(OC)cc2OC)cc1 (stereo not drawn)	u	-17%	18µM*	-2%	u
Cc1csc2nc(COC(=O)c3ccccc3NC(=O)c3ccc(C(C)(C)C)cc3)cc(=O)n12	8%	-21%	x	0%	x
O=C1c2cccc(OCC(=O)N3N=C(c4cccs4)CC3c3ccc(F)cc3)c2CCN1Cc1cccnc1 (stereo not drawn)	-18%	-3%	u	-1%[9.22 µM]	18µM*
CCOC(=O)c1ccc(N/C=C/C(=O)c2ccccc2)cc1	-22%	2%	u	5%	u
CCc1ccc(NC(=O)c2sc3nc(C)nc(N4CCN(c5ccccn5)CC4)c3c2C)cc1	-6%	-2%	u	0%	-3%
Cn1c(=O)c(C(=O)COc2ccc(F)cc2Cl)c(N)n(Cc2ccccc2)c1=O	6%	0%	u	0%	23µM*
COc1ccc(NC(=O)COc2ccccc2C#N)c(S(=O)(=O)N2CCCCC2)c1	-15%	1%	-30%	2%	21µM*
Cc1ccc(NC(=O)C2CCCN(c3ncnc4c3nc3n4CCCCC3)C2)cc1Cl (stereo not drawn)	-6%	3%	-14%	-1%	-28%
Cc1ccccc1N1CCN(CC(=O)Nc2ccccc2C(=O)NC2CC2)CC1	-14%	-4%	u	0%	21µM*
O=C1c2ccccc2C(=O)c2c1cccc2-n1nnc2ccccc21	2%	-1%	-5%	0%	-1%
COc1ccc(C2c3c(n(CCCc4ccccc4)cnc3=N)Oc3ccc4ccccc4c32)cc1OC (stereo not drawn)	-13%	x	-3%	x	x
Cc1ccc(/C=C2\Oc3cc(OC(=O)N4CCOCC4)ccc3C2=O)cc1	1%	-2%	5%	0%	18%
O=C(Nc1cccc(C(=O)O)c1)/C(=C\c1cccc([N+](=O)[O-])c1)NC(=O)c1ccc(Br)cc1	x	13%	x	0%	x
Cc1ccc(/C=C/C(O)=C2/C(=O)N(C)C3(C)CC2c2ccccc2O3)cc1 (stereo not drawn)	-8%	3%	u	u	u
O=C(CCCn1c(=S)[nH]c2cc3c(cc2c1=O)OCO3)N1CCN(c2ccccc2F)CC1	u	-1%	u	1%	23µM*
O=C(N/N=C/C(Br)=C/c1ccccc1)c1n[nH]c2c1CCC2	-8%	-2%	-10%	22µM*	u
COc1ccc(-c2cn3nc(N4CCC(C(=O)Nc5cc(Cl)ccc5C)CC4)sc3n2)cc1	0%	-20%	12%	5%	x
c1ccc(CNc2ncnc3c2ncn3Cc2ccccc2)cc1	0%	x	-18%	x	x
O=C(Nc1ccc2c(c1)C(=O)N(CC1CCCO1)C2=O)c1ccc(Cl)c(Cl)c1 (stereo not drawn)	-17%	0%	u	0%	9.2µM*
